From publication PMC7819943, “Rice protein-binding microarrays: a tool to detect cis-acting elements near promoter regions in rice”
Over roughly 68,000 sequences, “fluorescence intensity (a.u.)” has its median near 9,100; the highest 2% begin near 16,000. The list comes from a sample in which the highest values are over-represented; it also holds similar and randomly drawn sequences.

molecular target: OsWRKY34 (Oryza sativa, UniProt Q0JBA9 1-250); test: protein-binding microarray (RPBM); PBS, 2% BSA, 51.3 ng/ul salmon testes DNA, 50 uM zinc acetate, 200 nM TF, 25 C, 1 h; high values mean tight binding; details: protein: recombinant; tags: N-terminal polyhistidine and DsRed monomer fusion (pET32a); label: CyDye5-dUTP incorporated in the synthesized complementary strand; 3' TTTTT single-stranded linker to array surface; dsDNA, one strand shown
How it was run: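 Per-feature fluorescence intensity (arbitrary units), read on an Axon 4000B scanner, is the binding signal. Transcription factors carrying an N-terminal polyhistidine tag and DsRed fusion were expressed in E. coli BL21-CodonPlus and purified on Ni–NTA. A custom Agilent array, made double-stranded by primer extension with Cy5-dUTP and blocked with 2% BSA, was incubated with 200 nM protein in PBS, 2% BSA, salmon testes DNA and 50 µM zinc acetate at 25 °C for 1 h and then washed.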

Chain of OsWRKY34 (Q0JBA9 entry or part of it): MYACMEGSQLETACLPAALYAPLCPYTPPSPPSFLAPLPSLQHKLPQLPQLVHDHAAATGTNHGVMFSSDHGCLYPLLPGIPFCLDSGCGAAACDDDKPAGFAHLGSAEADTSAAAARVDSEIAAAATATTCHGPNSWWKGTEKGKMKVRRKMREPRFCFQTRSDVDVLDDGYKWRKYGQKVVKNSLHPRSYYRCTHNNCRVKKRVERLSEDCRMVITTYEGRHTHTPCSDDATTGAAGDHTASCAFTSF

| Sequence | binding signal |
| --- | --- |
| GCCCCGAGCGGGCCGAGCTCCCATCGTCTCATCGCCCCAACGGAGTCACCTAGTGCAG | 11600 fluorescence intensity (a.u.) |
| TTTGTCACGCGAATACTGTATTGTAGGGTGGGGTTCACTGCGGAGTCACCTAGTGCAG | 12100 fluorescence intensity (a.u.) |
| TAATGTATTCCGGCAAATGAATATGTTGTTTGACTTTTTTCGGAGTCACCTAGTGCAG | 10300 fluorescence intensity (a.u.) |
| TCCCTAAATGTTTAACGTCGTTGACTTTTTAAAATATGTTCGGAGTCACCTAGTGCAG | 21000 fluorescence intensity (a.u.) |
| ACTATTGACTTTTTTTCTATGTTAGACCATTCATTTTATTCGGAGTCACCTAGTGCAG | 12300 fluorescence intensity (a.u.) |
| TTTAGTATATAAAAGATTATAGGGGAGGTTCATTACTTTCCGGAGTCACCTAGTGCAG | 8410 fluorescence intensity (a.u.) |
| GTCCTTTACACTGATCCTGCACATCGCTCACTGTTTTCTTCGGAGTCACCTAGTGCAG | 16800 fluorescence intensity (a.u.) |
| GAAAAATTGTCCCTTTTTATTTGGGAGGGGAGGGAGGAGGCGGAGTCACCTAGTGCAG | 17100 fluorescence intensity (a.u.) |
| ACGCCGTTGGCTTTTTAGCATATATTTGACCATTCATCTTCGGAGTCACCTAGTGCAG | 8190 fluorescence intensity (a.u.) |
| GTACATGCATTATCCATATCTCTAAATTTAGCAATCACTTCGGAGTCACCTAGTGCAG | 9480 fluorescence intensity (a.u.) |
| CCACCTGCCAGCCTGTACCCACCCCTCCCTACTGTTATACCGGAGTCACCTAGTGCAG | 8640 fluorescence intensity (a.u.) |
| GCTCTCTTCTCGCCGCCTCGGCCTCGCCGCCGTGGCCGCCCGGAGTCACCTAGTGCAG | 9500 fluorescence intensity (a.u.) |
| AGAAGGAGGAGGAGGAGGAGGAGGAGGAGGGGAGGAGAGCCGGAGTCACCTAGTGCAG | 10400 fluorescence intensity (a.u.) |
| AATGTTTGACGCCGTTGACTTTTTAGCACATGTTGACCGTCGGAGTCACCTAGTGCAG | 42200 fluorescence intensity (a.u.) |
| CGTTCCACCGCCGCGCCTCTTCCCCGCCCCGATCGGCTGCCGGAGTCACCTAGTGCAG | 8810 fluorescence intensity (a.u.) |
| CACACACTCTCCGGTTTTTTTTTCCTTTTCATTTTTTTCTCGGAGTCACCTAGTGCAG | 28000 fluorescence intensity (a.u.) |
| GCGCGCGTCCCGTCACGTCTTTTCTCCTCGCCTATATGCCCGGAGTCACCTAGTGCAG | 9050 fluorescence intensity (a.u.) |
| CTTGGGCGTCTTGTGTTTGTGGGTGAGGTAGCCAGCTGCCCGGAGTCACCTAGTGCAG | 9910 fluorescence intensity (a.u.) |
| TCTTCTCACTCTAATCAAATCTCTCTCTCTCTCTCTCTCTCGGAGTCACCTAGTGCAG | 8280 fluorescence intensity (a.u.) |
| GACACTAGGACAGTACGTAGCTACCTCTCCACTGCTCTGCCGGAGTCACCTAGTGCAG | 8730 fluorescence intensity (a.u.) |
| TCATCTCATCTCTCTCGTTTTTATATGCACGTTTTTCAAACGGAGTCACCTAGTGCAG | 9530 fluorescence intensity (a.u.) |

| Sequence | binding signal |
| --- | --- |
| TATATATATATATATATATATATATATATATGGTGGTGTTCGGAGTCACCTAGTGCAG | 20500 fluorescence intensity (a.u.) |
| GTTTTGCACATCCGGTTTTCTCTCTCTCTCTCTCTCCTTTCGGAGTCACCTAGTGCAG | 16700 fluorescence intensity (a.u.) |
| AACAGTGGTATCGTTGTGTAGGGGTGGGCTGGCAAAAAGACGGAGTCACCTAGTGCAG | 20000 fluorescence intensity (a.u.) |
| CACTCAACCTAACTGTTGAACGGTCCTGTTCTGGCCAACGCGGAGTCACCTAGTGCAG | 8890 fluorescence intensity (a.u.) |
| CCCACATTTTTTCTTCTCACTTATATGTGGGTCCCATAATCGGAGTCACCTAGTGCAG | 8640 fluorescence intensity (a.u.) |
| AGTTAAAACCGCTACTCCACTCCTCCCATTGCATAATTTTCGGAGTCACCTAGTGCAG | 9400 fluorescence intensity (a.u.) |
| ATCTGTTATGTTTGCCCTGTCATTGGTTCTGCTAATCAATCGGAGTCACCTAGTGCAG | 9160 fluorescence intensity (a.u.) |
| TTAAATGAGTGTTGACTTTTCGTATAACGTTTGACCATTTCGGAGTCACCTAGTGCAG | 14600 fluorescence intensity (a.u.) |
| GGAGGTGGTGGCGCTGCCTCGGGGCCCCTCGCCTGGGAGGCGGAGTCACCTAGTGCAG | 9800 fluorescence intensity (a.u.) |
| CTCTCCGTGCATCTATATAAACTGGCCCTGATCAATCTCACGGAGTCACCTAGTGCAG | 9650 fluorescence intensity (a.u.) |
| AAGAACACAACACACTTGATATATATACCTCACACACACTCGGAGTCACCTAGTGCAG | 8060 fluorescence intensity (a.u.) |
| ACCTACCACCACCTTACCCTCTCGCTGACATCCCGGCCCCCGGAGTCACCTAGTGCAG | 12000 fluorescence intensity (a.u.) |
| TCTTGATTGGTTGTTTTGGTTTGTTTCTTATTTATGTTTGCGGAGTCACCTAGTGCAG | 8920 fluorescence intensity (a.u.) |
| ACTTCTTCTACGTGATTTCCTGATTCGCCTCATCCGCTTCCGGAGTCACCTAGTGCAG | 9060 fluorescence intensity (a.u.) |
| ATTGGGTTCTTGGAGCTGTTGGATTGGGTTTTTTTGGGAGCGGAGTCACCTAGTGCAG | 9180 fluorescence intensity (a.u.) |
| ATCTCTTTTGCATTTGTTCGTCCCTTTCGTTTTCAACTTGCGGAGTCACCTAGTGCAG | 9290 fluorescence intensity (a.u.) |
| AAGACACAGCTTCAACACGTAACCTATGCACTACACACTACGGAGTCACCTAGTGCAG | 11700 fluorescence intensity (a.u.) |
| CGCCGGTTGCTTCCATATACTCTGCTCCTTTTTTTTCTATCGGAGTCACCTAGTGCAG | 9240 fluorescence intensity (a.u.) |
| AGGGTTTGTTTGTTTATTTGTTTGTTTGATCGGTGTGGGGCGGAGTCACCTAGTGCAG | 13300 fluorescence intensity (a.u.) |
| ACCTACTTTTCGTCCCTTAATTCTGTGGCTATGTTCAAATCGGAGTCACCTAGTGCAG | 12700 fluorescence intensity (a.u.) |
| TCCTCTTGCAAAAAAAACACACACACACACGCACACAACTCGGAGTCACCTAGTGCAG | 10200 fluorescence intensity (a.u.) |
